ugtP null kill = growth inhibition of ugtP-null S. aureus, primary screen, RN4220 ugtP deletion, OD600; 16 h; growth inhibition, % (test concentration not listed); hit rate 0.54% among 330,000; in the data active = growth inhibition above about 68%
SSB-PriA inh = inhibitors of Klebsiella pneumoniae PriA binding to SSB C-terminal tail, primary screen, biochemical, AlphaScreen | PriA–SSB C-terminal tail interaction (Klebsiella pneumoniae) | AlphaScreen SSBct-PriA binding, biotinylated peptide | inhibition, % at 33 µM | hit rate 0.6% among 430,000; in the data active = inhibition mostly above about 37%, no sharp cut-off; inactive = mostly below about 20%
Mtb betalactam = beta-lactam sensitization of Mtb H37Rv, H37Rv | M. tuberculosis H37Rv growth with meropenem, percent inhibition | inhibition, % at 25 µM | hit rate 0.27% among 330,000 | AID 434955, 2010; call rule not given here;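 note: growth measured after seven days incubation then overnight dye step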
Sa RN4220 lethal = growth inhibition of S. aureus RN4220, primary screen, OD600. 16 h. hit rate 0.33% among 330,000. AID 1259311, 2017. inhibition, % (test concentration not listed); in the data active = inhibition above about 85%
Mtb hypoxia rep = PubChem AID 1159583; M. tuberculosis hypoxia-regulated fluorescent reporter, fluorescence; fluorescence inhibition, % (concentration not given with the values); hit rate 0.1% among 300,000; in the data active = fluorescence inhibition mostly above about 23%, no sharp cut-off; inactive = mostly below about 17%
Numbers stand for hits; n = inactive; x = no result given; ! = a repeat was not active. The list is not random: actives were taken first. Their share in the collection is about 1%.

SMILES	ugtP null kill	SSB-PriA inh	Mtb betalactam	Sa RN4220 lethal	Mtb hypoxia rep
CCCc1cc(N2CCN(CCOc3cccc4ccccc34)CC2)n2nc3nc(C)cc(C)c3c2n1	x	n	x	x	x
O=C(O)CC1S/C(=N\N=C2\CSC(=O)N2)NC1=O (stereo not given)	x	64	x	x	x
O=c1[nH]c2cccnc2c(=O)n1Cc1cccnc1	x	n	x	x	x
O=C(CN1C(=O)SC(=C2CCCCC2)C1=O)Nc1ccc(F)cc1	x	n	x	x	x
O=C1CN[C@@H](c2cccc(Cl)c2)c2cc(Br)ccc2N1	x	n	x	x	x
CCCCCc1nc2c(c(=O)c3ccccc3n2C)c(=O)n1C1CCCCCC1	100.2	n	n	98.9	n
C(=N\Nc1nncc2ccccc12)/c1ccccc1	x	n	n	x	x
O=C(Nc1ccccc1Cl)C(Cl)=C(Cl)S(=O)c1ccccc1 (stereo not given)	99.9	x	x	100.7	x
Oc1c(Br)cc(Br)c2cccnc12	x	n	x	x	x
COc1ccc(-c2nc(-c3ccc4c(c3)OCO4)[nH]c2-c2ccc(OC)cc2)cc1	87.3	n	n	n	n
CCCCn1c(=O)c(C(=O)Nc2ccccn2)c(O)c2ccccc21	n	n	n	n	n
Cc1cc2cc(CNC(=O)Nc3c[nH]c4ccccc34)ccc2[nH]1	x	33	x	x	x
Cc1ccnc2nc(C(=O)Nc3nc(-c4ccccn4)cs3)nn12	n	72	n	n	n
O=C(CSc1nccn1Cc1ccc(Cl)cc1)Nc1ccc2c(c1)OCCO2	x	42.0	x	x	x
CCCCCCn1c(=O)c(C(=O)Nc2nc(CC(=O)OCC)cs2)c(O)c2ccccc21	n	n	n	n	x
CCN(Cc1ccccc1)S(=O)(=O)c1ccc(C(=O)N(CCCN(C)C)c2nc3cc4c(cc3s2)OCCO4)cc1	n	47.0	n	n	n
COc1ccc(C2C(=C(O)c3ccc4c(c3)CC(C)O4)C(=O)C(=O)N2CCCN2CCOCC2)cc1OC (stereo not given)	x	n	x	x	x
CN(C)CCCN(C(=O)/C=C/c1cccs1)c1nc2c(F)cccc2s1	n	n	x	n	n
Cn1c(=O)oc2cc(S(=O)(=O)N3CCCC(C(=O)NCc4ccc5c(c4)OCO5)C3)ccc21 (stereo not given)	n	n	n	n	n
Nc1nc(-c2ccccn2)nc2ccc(Cl)cc12	x	116.0	x	x	x
CCOc1ccc(OCC(=O)N2CCN(c3nccn3-c3ccc(C)cc3)CC2)cc1	x	60	x	x	x
CN(CC1CCCO1)S(=O)(=O)c1ccc(C(=O)Nc2nc(-c3cccnc3)cs2)cc1 (stereo not given)	x	n	x	x	x
CCCCOC(=O)c1ccc(NC(=O)c2cn[nH]n2)cc1	x	n	x	x	x
Cn1cnc([N+](=O)[O-])c1S(=O)(=O)Oc1cccc2ccccc12	91	n	x	n	x
COc1cc(OC)c2ccc(=O)oc2c1C(CCN1CCN(c2ccccc2)CC1)c1ccc(N(C)C)cc1 (stereo not given)	n	55	n	n	n
SMILES	ugtP null kill	SSB-PriA inh	Mtb betalactam	Sa RN4220 lethal	Mtb hypoxia rep
CC(C)c1ccc(OCC(=O)N2CCN(c3nccn3C)CC2)cc1	x	n	x	x	x
COc1ccc(NC(=O)C2CCN(S(=O)(=O)c3cccs3)CC2)c2ccccc12	x	n	x	x	x
CCN(CC)C(=O)c1cnc2nc(C)ccc2c1Nc1ccc(F)c(F)c1	x	n	x	x	x
Cc1nc(SCC(=O)Nc2ccc3c(c2)OCCO3)c2oc3ccccc3c2n1	90.3	n	n	n	n
O=C(O)CCN1C(=O)/C(=C\c2ccncc2)SC1=S	n	n	n	n	38
O=C(NNc1ccc(O)cc1)c1ccc(Br)cc1	91	n	n	n	n
O=C(Cn1c(=O)cnc2cc(S(=O)(=O)N3CCCCC3)ccc21)NCc1ccc2c(c1)OCO2	x	n	x	x	x
CN(C)C(=O)C1CCNCC1	x	39	x	x	x
O=C(c1cnccn1)N1CCC(Oc2ncccc2Cl)CC1	x	n	x	x	x
CN1C(=O)c2ccc(-c3ccccc3)nc2NC1C(=O)N1CCN(c2ccccc2)CC1 (stereo not given)	x	n	x	x	x
Cc1c(OCc2ccccc2)c(=O)ccn1Cc1ccc(Cl)cc1	n	n	n	n	n
CN1CCCC1=CC=C1C(=O)N(C)C(=S)N1C	n	x	x	n	n
COc1ccc(C(O)=C2C(=O)C(=O)N(CCN(C)C)C2c2ccc(C)cc2)cc1Cl (stereo not given)	x	n	x	x	x
CCCOc1c(Br)cc(C=NO)cc1OC	86	n	x	n	x
CN1CCc2c(sc3c2C(=O)NC(c2ccccn2)N3)C1 (stereo not given)	n	84.8	n	n	n
COC(=O)c1c(Cl)c2n3ccccc3c(C)c(-c3ccccc3)c-2c1C(=O)OC	n	n	n	n	n
C=CCOCC(O)Cn1c(NCc2ccco2)nc2c1c(=O)[nH]c(=O)n2C (stereo not given)	x	67.0	x	x	x
N#Cc1nc(COc2ccc(Br)cc2)oc1N1CCCC1	n	50.8	n	n	x
Cn1cccc(C(=O)NCCc2nc3c(c(C(F)(F)F)n2)CCCC3)c1=O	x	n	x	x	x
NC(=O)Cc1csc(Nc2cccc(Cl)c2)n1	x	n	x	x	x
Cc1cc(C(F)(F)F)nc(CCNC(=O)c2ccno2)n1	x	n	x	x	x
CC(=O)C1C(=O)C=C(c2cccs2)CC1c1ccccc1 (stereo not given)	n	n	n	n	n
Cc1ccc(OCCCC(=O)Nc2ccc(S(=O)(=O)N3CCOCC3)cc2)cc1	n	n	n	n	30
Cn1nc(C(=O)NCc2ccccc2Cl)ccc1=O	x	n	x	x	x
c1ccc(-c2sc3ccccc3c2-c2ccc(OCCN3CCCCC3)cc2)cc1	n	n	n	n	n
SMILES	ugtP null kill	SSB-PriA inh	Mtb betalactam	Sa RN4220 lethal	Mtb hypoxia rep
O=C(CSc1nnc2ccc(C(=O)NCc3ccccc3)cn12)Nc1ccc(Cl)cc1F	x	n	x	x	x
O=C(C=C(O)c1ccc(Cl)cc1)C(=O)NNC(=O)C(O)(c1ccccc1)c1ccccc1	95	n	x	n	n
O=C(NCc1ccccc1C(F)(F)F)c1nnn(Cc2ccccc2)c1-c1ccncc1	x	n	x	x	x
O=C(Nc1nc2ccc(SC(F)F)cc2s1)c1ccc(NS(=O)(=O)c2ccc(F)c(F)c2)cc1	100	n	n	100	n
Cc1ccc(C)n1-c1ccc(C(=O)Nc2nc(-c3ccccn3)cs2)cc1	x	n	x	x	x
COc1ccc(-c2c(-c3ccc(S(C)(=O)=O)cc3)sc3ccc(OC)cc23)cc1	x	n	n	x	x
Cc1ccc(-c2nn(-c3ccccc3)cc2CNCc2ccccc2)cc1	96.9	n	n	n	n
C=C1c2cccc(O)c2C(O)=C2C(=O)[C@]3(O)C(O)=C(C(N)=O)C(=O)[C@@H](N(C)C)[C@@H]3[C@@H](O)[C@H]12	99	n	n	100	x
COc1ccccc1NC(=O)Nc1nc(CC(=O)Nc2ccc(F)cc2)cs1	n	n	n	n	n
O=C(O)CCN1C(=O)/C(=C/c2cn(-c3ccccc3)nc2-c2cccs2)SC1=S	93	n	x	n	n
Cc1nn(-c2ccccc2)c2c1C1(C(=O)N3c4c(cccc41)C(C)CC3(C)C)C(C#N)=C(N)O2 (stereo not given)	91.7	n	n	95.7	n
CCOC(=O)c1c(-c2ccccc2)oc2ccc(OC)cc12	90	n	n	n	x
c1cnc2c(c1)ccc1cccnc12	n	101.7	n	n	x
c1ccc(C2Nc3ccccc3-c3nc4ccccc4n32)nc1 (stereo not given)	n	61	n	n	x
CCOC(=O)CSc1cccc2cccnc12	n	99	n	n	x
CC(Cl)C(=O)Nc1nnc(C(C)C)s1 (stereo not given)	x	n	x	x	x
Cc1ccc(C(=O)COc2ccccc2N2C(=O)c3ccccc3C2=O)cc1	n	n	n	n	n
O=C(Nc1nc(-c2ccccn2)cs1)c1ccc(C(F)(F)F)cc1	x	n	x	x	x
CC(C)n1nnc(-c2ccc(C(=O)Nc3nc(-c4ccccn4)cs3)cc2)n1	x	74	x	x	x

Bioassay records as filed in PubChem BioAssay.
